From publication PMC5540273 (PLoS ONE, 2017) come the findings set out here.

Common to all, as to details: concentration: 1 μM, replicates: in singlicate; n = 1
Experiment [1] relates to T1, VPS34.
T1 construct: gene PIK3C3

Experiment [2] deals with VRK2.
In experiment [3] the test system is WEE1.
Experiment [4] deals with WEE2.
Experiment [5] deals with WNK1.
The subject of experiment [6] is WNK2.
Experiment [7] deals with WNK3.
For experiment [8], the system named is WNK4.
Experiment [9] relates to T2, YANK1.
T2 construct: gene STK32A

The subject of experiment [10] is T3, YANK2.
T3 construct: gene STK32B

Experiment [11] concerns T4, YANK3.
T4 construct: gene STK32C

Experiment [12] relates to T5, YES.
T5 construct: gene YES1

The subject of experiment [13] is T6, YSK1.
T6 construct: gene STK25

In experiment [14] the test system is T7, YSK4.
T7 construct: gene MAP3K19

Experiment [15] has as its system ZAK.
The subject of experiment [16] is ZAP70.
The subject of experiment [17] is T8, p38-alpha.
T8 construct: gene MAPK14

Experiment [18] relates to T9, p38-beta.
T9 construct: gene MAPK11

The subject of experiment [19] is p38-delta.
In experiment [20] the test system is T10, p38-gamma.
T10 construct: gene MAPK12
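Further: KINOMEscan kinase panel screen.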

For the compound `O=C(NCCNc1ccnc(Nc2ccc(F)cc2)n1)c1cc2ccccc2s1` [GSK1379874], the “%Inh” value in [1] was 16%; in experiment [2], 0%; in experiment [3] it was 38%; in experiment [4], 5%; in experiment [5], 0%; in experiment [6], 0%. For the same compound, the “%Inh” value in experiment [7] stood at 16%; in experiment [8], 39%; in experiment [9] it was 0%; in experiment [10], 0%; in experiment [11], 8%; in experiment [12], 3%. Besides, the “%Inh” value amounted to 0% in [13]; 35% in [14]; 100% in experiment [15]; 6% in experiment [16]; 20% in experiment [17]; 0% in experiment [18]. In addition, the results for the “%Inh” value in experiment [19] and in experiment [20] were 40% and 0%, respectively.
For `CSc1ccc(-c2cc3ncnc(SCC(=O)O)c3s2)cc1`, the “%Inh” value in [1] was found to be 31%; in [2], 0%; in [3], 0%; in experiment [4], 15%; in experiment [5], 0%; in [6], 0%. Moreover, the “%Inh” value in experiment [7], in experiment [8], in [9], in experiment [10], in experiment [11] and in [12] was 0% throughout. Also, the “%Inh” value in experiment [13] is 0%; in experiment [14], 7%; in experiment [15], 0%; in experiment [16], 0%; in [17], 0%; in experiment [18] it was 0%. Moreover, the “%Inh” value in experiment [19] is reported as 34%; in experiment [20], 5%.
Regarding `Fc1ccc(-c2ncn(CCCN3CCOCC3)c2-c2ccccn2)cc1` [SB-211742], the “%Inh” value in experiment [1] is on record as 20%; in experiment [2], 0%; in experiment [3] it was 21%; in experiment [4] it was 11%; in experiment [5], 0%; in experiment [6], 0%. The “%Inh” value in [7] is on record as 5%; in experiment [8] it was 0%; in [9] it was 0%; in [10], 0%; in [11], 0%; in experiment [12], 0%. The “%Inh” value turned out to be 0% in experiment [13]; 0% in [14]; 0% in [15]; 3% in experiment [16]; 2% in experiment [17]; 0% in experiment [18]. Besides, the “%Inh” value in [19] worked out at 2%; in experiment [20] it was 23%.
As for `Cc1cccc(Cn2ccn3c(=O)cc(N4CCOCC4)nc23)c1` [GSK2297542], the “%Inh” value in [1] was found to be 94.6%; in experiment [2], 0%; in experiment [3], 22%; in experiment [4], 22%; in [5], 9%; in experiment [6] it was 6%. Moreover, the “%Inh” value in experiment [7] amounted to 12%; in experiment [8] it was 8%; in [9], 20%; in experiment [10] it was 0%; in [11], 16%; in [12], 19%. For the same compound, the “%Inh” value in experiment [13] was 17%; in experiment [14], 12%; in experiment [15], 17%; in experiment [16] it was 0%; in [17] it was 27%; in [18], 0%. The “%Inh” value is on record as 36% in experiment [19] and 51% in experiment [20].
Regarding `O=C(c1ccc(-c2cc(-c3c[nH]nc3-c3ccccn3)ccn2)cc1)N1CCOCC1` [GW812171], the “%Inh” value in experiment [1] came to 9%; in experiment [2] it was 23%; in experiment [3], 0%; in experiment [4], 0%; in [5] it was 2%; in experiment [6] it was 9%. For the same compound, the “%Inh” value was 4% in experiment [7]; 0% in experiment [8]; 0% in experiment [9]; 63% in experiment [10]; 0% in experiment [11]; 0% in experiment [12]. Also, the “%Inh” value in experiment [13] worked out at 0%; in experiment [14], 0%; in experiment [15], 29%; in [16], 0%; in [17], 20%; in [18] it was 8%. For the same compound, the “%Inh” value in experiment [19] and in experiment [20] was 0% each time.
For the compound `C[C@@H](Oc1cc(-n2cnc3ccc(NC(=O)NC(C)(C)C)cc32)sc1C(N)=O)c1ccccc1Cl` [GSK346294], the “%Inh” value was determined as 0% in [1]; 5% in experiment [2]; 5% in experiment [3]; 12% in [4]; 14% in [5]; 25% in experiment [6]. The “%Inh” value in experiment [7] was 33%; in experiment [8], 0%; in experiment [9], 0%; in experiment [10], 0%; in [11] it was 12%; in experiment [12], 3%. Moreover, the “%Inh” value stood at 0% in experiment [13]; 3% in experiment [14]; 0% in [15]; 6% in [16]; 32% in experiment [17]; 0% in experiment [18]. Further, the “%Inh” value in [19] came out at 30%; in experiment [20], 2%.
In the case of `CCn1cnc2c(N)ncnc21` [GW345098], the “%Inh” value turned out to be 1% in [1]; 0% in experiment [2]; 2% in [3]; 14% in experiment [4]; 0% in experiment [5]; 0% in [6]. For the same compound, the “%Inh” value in experiment [7] was found to be 0%; in experiment [8], 0%; in [9], 0%; in experiment [10] it was 0%; in [11] it was 0%; in [12], 21%. The “%Inh” value in [13] was found to be 0%; in [14], 5%; in [15], 12%; in experiment [16] it was 3%; in experiment [17], 5%; in [18] it was 4%. Besides, the “%Inh” value is 0% in experiment [19] and 49% in experiment [20].
Take `O=C1NC(=O)C(N2CCc3ccccc32)=C1c1cccc(Cl)c1` [SB-408010]: the “%Inh” value was 0% in experiment [1]; 0% in experiment [2]; 0% in experiment [3]; 4% in experiment [4]; 0% in experiment [5]; 14% in [6]. In addition, the “%Inh” value stood at 0% in [7]; 89% in experiment [8]; 0% in [9]; 19% in [10]; 17% in [11]; 0% in [12]. Also, the “%Inh” value turned out to be 0% in experiment [13]; 0% in experiment [14]; 14% in experiment [15]; 29% in experiment [16]; 7% in experiment [17]; 7% in [18]. Further, the “%Inh” value in [19] is 15%; in experiment [20], 0%.
Take `COc1cc2c(cc1OC[C@@H](O)CO)ncc1c3ccc(C#N)cc3[nH]c21`: the “%Inh” value in experiment [1] was 0%; in experiment [2], 9%; in [3], 0%; in [4] it was 0%; in [5], 1%; in [6] it was 0%. The “%Inh” value in [7] is 2%; in experiment [8], 0%; in experiment [9], 19%; in experiment [10], 0%; in [11], 0%; in experiment [12], 0%. Moreover, the “%Inh” value in experiment [13] is 0%; in experiment [14] it was 90%; in experiment [15], 1%; in [16] it was 0%; in experiment [17] it was 5%; in experiment [18], 15%. For the same compound, the “%Inh” value in experiment [19] is reported as 0%; in experiment [20], 18%.
For `COc1ccc(Nc2ncc(C#N)c(Nc3ccccc3C(N)=O)n2)cc1N1CCN(C)CC1.Cl` [GSK1558669], the “%Inh” value in [1] is recorded as 43%; in experiment [2], 0%; in experiment [3] it was 99.8%; in experiment [4] it was 100%; in experiment [5] it was 66%; in experiment [6] it was 31%. In addition, the “%Inh” value in experiment [7] is reported as 4%; in [8] it was 0%; in [9], 93.5%; in [10] it was 68%; in experiment [11], 48%; in experiment [12], 98.8%. In addition, the “%Inh” value in experiment [13] was found to be 95.2%; in experiment [14], 99.7%; in experiment [15], 64%; in experiment [16], 98.1%; in experiment [17], 0%; in [18], 0%. In addition, the “%Inh” value was found to be 0% in experiment [19] and 32% in experiment [20].
